Screens: PubChem BioAssay, National Center for Advancing Translational Sciences (NCATS)
Most compounds without a hit are left out; they make up all but 6.5% or so of the library.
VACV mCherry inh: vaccinia inhibition (mCherry reporter); Vaccinia virus mCherry reporter infection, fluorescence; Potency, µM (series often up to 36.5 µM), for inactives: at the highest dose activity change, negative = inhibition, usual class: inhibitors; 310,000 tested, 0.63% active; AID 720579; calls by dose curve; tested in A549 cells; note: potency is the fitted concentration of half-maximal effect; nearly all actives have a fitted effect of over 35% in size
MARV entry inh: blocks Marburg virus binding to or entry into cells; Potency, µM (highest dose often 37.8 µM), for inactives: at the top dose activity change, negative = inhibition, actives largely listed as inhibitors; 300,000 tested, 1.8% active; Marburg virus pseudotyped entry inhibition, cell reporter; calls by dose curve; tested in HEK293 cells; note: potency is the fitted concentration of half-maximal effect
HCMV antiviral: blocks human cytomegalovirus replication | HFF cells, HCMV-luciferase reporter, 72 h; active compounds read low | activity change, negative = inhibition, % at 57.5 µM | 410,000 tested, 4.5% active; in the data active = activity change below about -60%; inconclusive = no clear call, values can overlap the other calls; inactive = above about -39%
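Cell-based, HFFs, 1000 cells/well, 16 h 37C; cpds in DMSO + HCMV-luc, MOI 1 PFU/cell; 72 h 37C; OneGlo luminescence after 5 min RT; norm. to buffer vs Salinomycin 10uM.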
LASV entry inh: Lassa virus entry inhibition; Lassa virus pseudotype entry inhibition, cell reporter; Potency, µM (top dose mostly 37.9 µM), for the others: at the highest dose activity change, negative = inhibition, hits mostly inhibitors; AID 540256; 300,000 tested, 1.2% active; calls by dose curve; tested in HEK293 cells; note: potency is the fitted concentration of half-maximal effect; nearly all actives have a fitted effect of over 50% in size
FMDV antiviral: blocks foot and mouth disease virus | FMDV antiviral cell-based qHTS | Potency, µM (doses to about 57.9 µM), without a hit: at the top dose activity change, negative = inhibition, actives largely listed as inhibitors | 410,000 tested, 1.2% active; calls by dose curve; tested in HEK293T cells; note: read-out not given here; potency is the fitted concentration of half-maximal effect; nearly all actives have a fitted effect of over 45% in size
VACV Venus inh: vaccinia inhibition (Venus reporter). AID 720580. Vaccinia virus Venus reporter expression, fluorescence. Potency, µM (top dose mostly 36.5 µM), without a hit: at the top dose activity change, negative = inhibition, actives largely listed as inhibitors. 330,000 tested, 0.46% active; calls by dose curve; tested in A549 cells; note: potency is the fitted concentration of half-maximal effect; nearly all actives have a fitted effect of over 30% in size
Active calls of the source: *; i = inactive; ? = inconclusive; · = no result shown; [ ] = dose if it differs, or a comment. % is set by controls: 0 for no effect and ±100 for the full control effect.

SMILES	VACV mCherry inh	MARV entry inh	HCMV antiviral	LASV entry inh	FMDV antiviral	VACV Venus inh
CCOc1cc(C(N)=O)cc(Br)c1OCc1ccccc1	·	·	-36	·	-8%	·
COC(=O)c1c(NC(=O)COC(=O)Cn2cnc3ccccc32)sc(C)c1C	-12%	10%[46.1 µM]	2	3%	6%	-17%
COCCNC(C)(CCCCC(=O)O)c1nnnn1-c1c(C)cccc1Cl (centres undefined)	·	·	-9	·	·	·
COc1ccccc1C(=O)NCCC(=O)N1CCN(c2ccc(C(F)(F)F)cn2)CC1	-10%	-26%[46.1 µM]	-85*	10%	?	-10%
Cc1ccc(NC(=O)C2CCN(S(=O)(=O)c3ccc4c(c3)NC(=O)C(C)S4)CC2)cc1Cl (centres undefined)	·	·	-99*	·	?	·
COc1cccc(CC2(CO)CCCN(Cc3cn(C)c4ccccc34)C2)c1 (centres undefined)	·	·	?	·	-21%	·
Cc1cc(S(=O)(=O)N2CCCCC2CCNC(=O)C(=O)NC2CC2)ccc1F (centres undefined)	-15%	?	-39	?	-19%	-12%
COc1ccccc1-c1nnc(Sc2nc([N+](=O)[O-])nn2C)o1	·	?	-75*	-27%	28µM*	·
COC(=O)C1=C(C)N(Cc2ccccc2)C(=NCc2ccc(OC)cc2)N[C@H]1c1ccccc1	-23%	·	-37	·	0%	?
c1ccc(-c2c[n+]3c(n2-c2ccccc2)SCC3)cc1	-8%	?	-36	11%[46.1 µM]	?	-8%
COc1ccc(C)c2sc(N(Cc3cccnc3)C(=O)c3cccs3)nc12	-18%	·	0	?	-12%	-11%
CC(=O)C1CC[C@H]2C3CC[C@@H]4CC(O)CC[C@@]4(C)C3CC[C@]12C (some centres undefined)	-14%	·	·	·	-6%	-17%
O=c1oc2cc(OCc3c(F)cccc3Cl)ccc2cc1-c1ccccn1	0%[1.46 µM]	2%	10	?	-27%	-1%
c1ccc(CN2CCC(Nc3nc(-c4cccs4)nc4ccccc34)CC2)cc1	·	12µM*	?	?	?	·
CCOc1ccccc1CNC(=O)c1cc2oc3ccccc3c2n1C	·	?	-85*	?	1%	·
COCC(=O)Nc1cc(C(=O)N2CCOc3ccccc3C2)cc2nc(-c3cccnc3)n(C)c12	-3%	·	·	·	7%	5%
c1ccc(Cn2ncc3c(Nc4ccccc4)ncnc32)cc1	·	·	15	·	-19%	·
COc1cc(/C=C2\CC/C(=C\c3ccc(OCCO)c(OC)c3)C2=O)ccc1OCCO	i	?	?	1%	35µM*	4%
CCOC(=O)c1c(NC(=O)C(C)Sc2cn(CCNC(=O)c3ccccc3OC)c3ccccc23)sc2c1CCC2 (centres undefined)	-12%	?	-8	?	-20%	-15%
COc1cc2c(c(OC)c1OC)-c1ccc(SC)c(=O)cc1C(NC=O)CC2 (centres undefined)	?	?	-97*	-26%	-8%	?
COc1cccc(C(=O)N(c2ccc(OC)cc2OC)C2C=CS(=O)(=O)C2)c1 (centres undefined)	?	4%	5	-6%	·	-6%
CCOc1cc(C=C(C#N)C#N)ccc1Oc1ccc([N+](=O)[O-])cn1	·	·	11	·	-36%	·
CN(Cc1cnn(C)c1)C(=O)c1ccc(OC2CCN(CCc3ccccc3)CC2)cc1	·	·	-14	·	-19%	·
Cn1nnnc1Sc1ncnc2scc(-c3ccccc3Cl)c12	·	·	-73*	·	-10%	·
O=C(Nc1ccc(Oc2ccc(NC(=O)c3ccco3)c(NC(=O)c3ccco3)c2)cc1)c1ccco1	-9%	?	?	9%	·	-10%
CCc1ccccc1NC(=O)C1CCCN(S(=O)(=O)c2ccc3[nH]c(=O)ccc3c2)C1 (centres undefined)	-14%	·	-14	3%[46.1 µM]	-5%	-9%
Cc1nn(S(=O)(=O)c2ccc([N+](=O)[O-])cc2)c(C)c1Sc1ccccc1	-1%	1%	-13	25%[14.3 µM]	-26%	-14%
